Assay [1] can be described thus: NCI Yeast Anticancer Drug Screen. Data for the rad50 strain (AID 155).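 Also: 0% = growth of vehicle-only cultures of the same strain.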 The settings on record: S. cerevisiae rad50 strain growth inhibition; at 50.0 µM; stronger effect = higher value. The essentials:
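DNA repair mutant yeast, compound exposure, growth read-out; inhibition is taken relative to vehicle.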

Assay [2] can be described thus: NCI Yeast Anticancer Drug Screen. Data for the mec2-1 strain (AID 157). The settings on record: S. cerevisiae mec2-1 strain, at 50.0 µM, stronger effect = higher value. In short, it runs like this: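 Yeast mec2-1 mutant treated with compound. Readout: growth inhibition vs vehicle controls.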
Assay [3] is described as follows: NCI Yeast Anticancer Drug Screen. Data for the sgs1 mgt1 strain (AID 161).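 Also: 0% = growth of cultures given vehicle only.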 Particulars: S. cerevisiae sgs1 mgt1 strain, at 50.0 µM, stronger effect = higher value. In short, it runs like this: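 Inhibition of yeast growth, normalised to vehicle-treated controls, is reported for a strain bearing genetic alterations in DNA damage repair.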
A short description of assay [4]: NCI Yeast Anticancer Drug Screen. Data for the cln2 rad14 strain (AID 165).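 Also: 0% = growth equal to vehicle treated cultures.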 Particulars: S. cerevisiae cln2 rad14 strain, at 50.0 µM, stronger effect = higher value. The essentials: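 cln2 rad14 yeast strain; compound exposure; growth inhibition read vs vehicle controls.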
Assay [5] is described as follows: NCI Yeast Anticancer Drug Screen. Data for the bub3 strain (AID 167). The settings on record: S. cerevisiae bub3 mutant strain, at 50.0 µM, stronger effect = higher value. The essentials: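 In this screen, a yeast mutant lacking normal mitotic checkpoint function is challenged with compound. Relative growth versus vehicle gives the inhibition value.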
Assay [6] is described as follows: NCI Yeast Anticancer Drug Screen. Data for the mlh1 rad18 strain (AID 175). Particulars: S. cerevisiae mlh1 rad18 strain growth inhibition; at 50.0 µM; stronger effect = higher value. The essentials: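 Yeast w/ defined DNA-repair lesions; compound exposure; growth vs vehicle controls → % inhibition.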

Molecules are shown by their SMILES. About 79,000 compounds went through this panel and 15% of them were active in at least one assay; those are over-represented in the sample as a whole. Unmarked numbers belong to inactive results. The source made the active and inactive calls. Rule as the data show it: active = growth inhibition above about 70%; inactive = the rest.

Regarding `ClC(c1ccccc1)(c1ccccc1)C(Cl)(c1ccccc1)c1ccccc1`, the growth inhibition in assay [1] was 45.9%; in assay [2] it was 5.05%; in assay [3] it was 24.1%; in assay [4] it was 11.8%; in assay [5], 4.6%; in assay [6] it was 26.9%.

For `COC(=O)C(C(=O)c1ccccc1)C(C(=O)C(=O)Nc1ccc(OC)cc1OC)C(=O)C(=O)c1ccc(C)cc1` (stereo not drawn), the growth inhibition in assay [1] was -1.3%; in assay [2] it was 10.8%; in assay [3] it was 3.7%; in assay [4] it was -3.9%; in assay [5], 2.85%; in assay [6], 19.6%.

With `O=C1OC(c2ccccc2)=N/C1=C\c1cccnc1`, the growth inhibition in assay [1] was 12.3%; in assay [2], -3.25%; in assay [3], 0%; in assay [4], -10.3%; in assay [5], -5.8%; in assay [6] it was 13.1%.

For `COc1ccccc1CC(=O)C(O)(C(F)(F)F)C(F)(F)F`, the growth inhibition in assay [1] is -37.5%; in assay [2], -36.3%; in assay [3], -18.9%; in assay [4], -28.6%; in assay [5], -5.9%; in assay [6] it was -26.9%.

For the compound `NC1(c2ccccc2)CON=C(c2ccccc2)C1` (stereo not drawn), the growth inhibition in assay [1] is 17.2%; in assay [2], 5.85%; in assay [3] it was -5.8%; in assay [4], -15.8%; in assay [5], 1.4%; in assay [6] it was 16.9%.

In the case of `CSc1nnc(COc2ccc(Cl)cc2)o1`, the growth inhibition in assay [1] is 22.3%; in assay [2], 5.75%; in assay [3], 26.1%; in assay [4], 29.4%; in assay [5], 12.8%; in assay [6] it was 20.7%.

For the compound `O=c1nc(NC(c2ccccc2)(c2ccccc2)c2ccccc2)ccn1CCCl`, the growth inhibition in assay [1] was -5.35%; in assay [2], 4.55%; in assay [3], -1.5%; in assay [4], -23.9%; in assay [5] it was -20.9%; in assay [6], -9.7%.

As for `CC(C)Nc1ccc(O)cc1`, the growth inhibition in assay [1] is -21.1%; in assay [2], -40%; in assay [3], -4.2%; in assay [4] it was -6.3%; in assay [5], -10.3%; in assay [6], -8%.

Consider `CCc1ccc(C(O)C(=O)O)cc1` (stereo not drawn), for which the growth inhibition in assay [1] is 4.6%; in assay [2], 7.95%; in assay [3] it was -1.6%; in assay [4], 3.85%; in assay [5] it was -2.7%; in assay [6], -3.75%.

As for `O=C(/C=C/c1ccc(O)c(O)c1)c1ccc(O)c(O)c1O`, the growth inhibition is 14.3% in assay [1]; -5.15% in assay [2]; 4.45% in assay [3]; -57.9% in assay [4]; 8.55% in assay [5]; 19.5% in assay [6].

`CC1=C(c2ccccc2)C(c2ccccc2)c2ccccc21` (stereo not drawn): the growth inhibition in assay [1] is 17.3%; in assay [2] it was 26.7%; in assay [3] it was 33.6%; in assay [4] it was 51.4%; in assay [5] it was 54.4%; in assay [6], 85.6% (active).

As to `C/C(CC(=O)Nc1cc(C)ccc1C)=N/N=C(N)N`, the growth inhibition is -24.6% in assay [1]; -28.3% in assay [2]; -11.5% in assay [3]; 17.8% in assay [4]; -22.9% in assay [5]; -8.55% in assay [6].

`Cn1c([N+](=O)[O-])cnc1COS(=O)(=O)c1cccnc1`: the growth inhibition in assay [1] was 6.05%; in assay [2], -9.15%; in assay [3], 25.8%; in assay [4] it was 11.1%; in assay [5] it was 16.8%; in assay [6] it was 15.6%.

On to `CCCCCC(=O)Nc1cc(S(=O)(=O)O)cc2cc(S(=O)(=O)O)cc(O)c12`, for which the growth inhibition in assay [1] is -24.1%; in assay [2], -15.2%; in assay [3], -8.85%; in assay [4] it was 10.7%; in assay [5] it was -9.85%; in assay [6], -7.7%.

Consider `Cc1cc(=O)[nH]c(NN2C(Cl)C(=O)C2c2ccc([N+](=O)[O-])cc2)n1` (stereo not drawn), for which the growth inhibition is 15.8% in assay [1]; -24.2% in assay [2]; 12.7% in assay [3]; 2.7% in assay [4]; 3.85% in assay [5]; -18.8% in assay [6].

Regarding `C(=N\C(/N=C/c1ccccc1)c1ccccc1)/c1ccccc1`, the growth inhibition in assay [1] is 0.4%; in assay [2] it was -4.8%; in assay [3], -3.25%; in assay [4] it was -43.8%; in assay [5], 2.55%; in assay [6], -6.2%.

With `CCCCCCCCCCCCCCCSc1ccc2ccccc2c1`, the growth inhibition in assay [1] is -17%; in assay [2] it was 1.35%; in assay [3], -5.2%; in assay [4], -25.2%; in assay [5], -13.8%; in assay [6], -13.5%.

On to `COc1ccc(/C=C2\N=C(N/N=C\C(O)C(O)C(O)C(O)CO)NC2=O)cc1` (stereo not drawn), for which the growth inhibition in assay [1] was -7.3%; in assay [2] it was -0.3%; in assay [3] it was 9.2%; in assay [4] it was 5.45%; in assay [5], -3.8%; in assay [6], -49.8%.

On to `Nc1ncnc2c1ncn2C1CCC(CP(=O)(O)O)C1` (stereo not drawn), for which the growth inhibition was -6.85% in assay [1]; -25.4% in assay [2]; -23.4% in assay [3]; -29.4% in assay [4]; -5.45% in assay [5]; -0.1% in assay [6].

`CCOC(=O)Nc1ccc(NC(C)=O)cc1`: the growth inhibition in assay [1] is 2.45%; in assay [2] it was 0.65%; in assay [3], 1.3%; in assay [4], -62.7%; in assay [5], -23.8%; in assay [6], -22.6%.

As for `COc1ccc(NC(=O)c2cc3ccccc3cc2OC(=O)NC(C)(C)C)cc1`, the growth inhibition in assay [1] is -12.5%; in assay [2], -13.3%; in assay [3], -7.15%; in assay [4], 2.5%; in assay [5] it was -0.15%; in assay [6], -32.8%.

In the case of `c1ccc(C2=NC(c3ccccc3)N=C(c3ccccc3)N2)cc1`, the growth inhibition was -0.75% in assay [1]; 10.3% in assay [2]; 6.1% in assay [3]; -6% in assay [4]; 9.75% in assay [5]; 13.2% in assay [6].

As for `N#CC(C(N)=O)C(CC(=O)c1ccccc1)c1ccccc1` (stereo not drawn), the growth inhibition in assay [1] was -7.65%; in assay [2], -3.1%; in assay [3] it was 13.3%; in assay [4], 15.9%; in assay [5], 19.2%; in assay [6], -2.05%.

On to `COc1ccc([N+](=O)[O-])cc1NC(=O)N/N=C(\C)C(C)(C)C`, for which the growth inhibition in assay [1] was 5.2%; in assay [2] it was 18.2%; in assay [3], 8.8%; in assay [4], -9.35%; in assay [5], 3.4%; in assay [6], 6.3%.

In the case of `Cc1cc2c(=O)cc(-c3ccc(C(=O)O)cc3)oc2c(C(N)=O)c1C`, the growth inhibition was 4.15% in assay [1]; 14.9% in assay [2]; 23.6% in assay [3]; 23.4% in assay [4]; 11.2% in assay [5]; 12.9% in assay [6].

Regarding `OCCN(CCO)c1ccc(O)cc1`, the growth inhibition in assay [1] is -6.85%; in assay [2], 2.3%; in assay [3], -17.1%; in assay [4] it was 13.6%; in assay [5], -3.6%; in assay [6], -11.7%.

On to `CCCCC(O)CNc1ccccc1` (stereo not drawn), for which the growth inhibition in assay [1] is -7.4%; in assay [2], 14.7%; in assay [3], 5.7%; in assay [4], -5.75%; in assay [5], 9.65%; in assay [6], 3.75%.

With `Nc1ccc(S(=O)(=O)Nc2cnc3c(Cl)cccc3n2)cc1`, the growth inhibition in assay [1] was -11%; in assay [2] it was 4.2%; in assay [3] it was 10.9%; in assay [4], -39.5%; in assay [5], 32.2%; in assay [6] it was -0.6%.

Take `CCC(O)(Cc1ccccc1)C(C(=O)O)c1ccccc1` (stereo not drawn): the growth inhibition in assay [1] was -32%; in assay [2], -31.1%; in assay [3], 4.6%; in assay [4] it was 4.9%; in assay [5], -28.1%; in assay [6], -26%.

For `CCOC(=O)N1C=Cc2c(c3ccccc3n2C)N1C(=O)OCC`, the growth inhibition was 3.85% in assay [1]; 1% in assay [2]; 2.15% in assay [3]; -6.3% in assay [4]; 5.7% in assay [5]; -6.95% in assay [6].

As to `CCOC(=O)N1CC(C)N(C(=O)OCC)CC1C` (stereo not drawn), the growth inhibition was -3.9% in assay [1]; -7.1% in assay [2]; 6.7% in assay [3]; -15.8% in assay [4]; 33.8% in assay [5]; 8.5% in assay [6].

Regarding `c1ccc(CCc2ccnc3ccccc23)cc1`, the growth inhibition was 8.15% in assay [1]; 3.1% in assay [2]; -2.9% in assay [3]; 1.6% in assay [4]; 9.15% in assay [5]; 5.55% in assay [6].

`CCOC(=O)C1=C(C)NC(=O)NC1c1ccc(N(C)C)cc1` (stereo not drawn): the growth inhibition in assay [1] is 22.8%; in assay [2], -4.05%; in assay [3] it was 23.2%; in assay [4], 21.6%; in assay [5], 30.6%; in assay [6], 29.1%.

For the compound `CCN1C(=O)N(CC)C2(CC(=O)c3ccccc3O2)C1=O` (stereo not drawn), the growth inhibition in assay [1] is 15.2%; in assay [2] it was -3.45%; in assay [3] it was 20.2%; in assay [4], 7.15%; in assay [5], 20.1%; in assay [6], 19.6%.

In the case of `O=C(c1ccccc1)c1cnc2ccccn12`, the growth inhibition was -2.35% in assay [1]; -2.35% in assay [2]; -3.15% in assay [3]; -15.9% in assay [4]; 5.8% in assay [5]; -8.05% in assay [6].

As to `C=CCSc1nc2ccc(NCn3c(=S)sc4cc([N+](=O)[O-])ccc43)cc2s1`, the growth inhibition is 12.6% in assay [1]; 14.4% in assay [2]; 30.9% in assay [3]; 14% in assay [4]; 3.4% in assay [5]; 31.9% in assay [6].

Regarding `COc1cc2c(c([N+](=O)[O-])c1)NC(=O)C(C)S2` (stereo not drawn), the growth inhibition is -11.3% in assay [1]; -33.6% in assay [2]; -19.4% in assay [3]; 28.8% in assay [4]; 2.15% in assay [5]; 3.65% in assay [6].

Turning to `Cc1ccc(S(=O)(=O)OCCN2C(=O)CCC2=O)cc1`, the growth inhibition in assay [1] is 12.8%; in assay [2], 8.8%; in assay [3], 4.65%; in assay [4] it was 9.5%; in assay [5] it was -0.95%; in assay [6], 15.8%.

The record behind these values is PubChem BioAssay (NCI).
